Active and inactive are the calls of the source. No cut-off is given here; in the data, nearly all actives have IC50 up to about 8.1 µM.
Experiment: small molecules binding CAG repeat RNA – biochemical, fluorescence, dose response (AID 686959)
Conditions: r(CAG) RNA repeat binding

| Compound | IC50 |
| --- | --- |
| O=C(N/N=C/c1c(O)n(CCC2=CCCCC2)c(=S)[nH]c1=O)c1ccccc1 | 2040 nM (active) |
| CC/C(=N\NC(=O)c1ccccc1O)c1c(O)n(C2CCCCC2)c(=O)[nH]c1=O | 452 nM (active) |
| C/C(=N\NC(=O)c1ccccc1O)c1c(O)n(C2CCCCC2)c(=O)[nH]c1=O | 450 nM (active) |

Source: PubChem BioAssay AID686959 (The Scripps Research Institute Molecular Screening Center, 2013)
